BioA inh: BioA (M. tuberculosis) enzyme inhibition; purified M. tuberculosis BioA enzyme, plate reader; inhibition, % at 9.99 µM; 0.096% of 360,000 active; in the data active = inhibition above about 40%
Yp Topo-I inh: Y. pestis Topo-I inhibition via cleavage products; activity, % at 10 µM; Y. pestis Topo-I cleavage product accumulation, plate reader; AID 504884; 0.064% of 360,000 active; in the data active = activity above about 50%, passing the limit was not always enough
TcdB GH inh: inhibitors of Clostridioides difficile toxin B glycohydrolase; TcdB glycohydrolase enzymatic assay, plate reader; AID 652162; P18177; inhibition, % at 9.99 µM; 0.24% of 350,000 active; in the data active = inhibition above about 10%
PrP UTR inh: inhibition of PrP 5' UTR reporter expression; AID 488862; inhibition, % (concentration not given with the values); cell-based PrP 5' UTR mRNA reporter, plate reader; 0.35% of 340,000 active; in the data active = inhibition above about 52%; note: 0 = median of the neutral control wells
* marks the source's active call; other numbers are inactive results; x = no result shown; + = active, no number; ! = repeats disagree. Rows were chosen to be rich in hits. Some 0.57% of all compounds tested hit in one or more screens of this group.

SMILES | BioA inh | Yp Topo-I inh | TcdB GH inh | PrP UTR inh
CO[C@@H]1CN(C)C(=O)c2cc(NC(=O)C3CCOCC3)ccc2OC[C@@H](C)N(C(=O)C2CCOCC2)C[C@H]1C | 6 | x | 0 | x
CCOCC(=O)Nc1cc([N+](=O)[O-])ccc1C | x | 7 | x | -29
COc1ccc(OCc2cc(-c3ccc(Cl)cc3)no2)cc1 | 0 | 1 | 19* | -23
Cc1c(OCC(=O)NCc2ccccn2)ccc2c3c(c(=O)oc12)CCCC3 | -2 | 5 | 1 | 4
Cc1nc2cc(-c3ccc(Cl)cc3)nn2c(C)c1CCC(=O)NC(C)c1ccc2c(c1)OCCO2 (stereo unspecified) | 1 | 30 | 1 | 40
Cc1ccc(C)c2sc(NC(=O)c3ccc(N4C(=O)CCC4=O)cc3)nc12 | 0 | -5 | 23* | -4
S=c1[nH]nc(-c2ccncc2)n1/N=C/C=C/c1ccco1 | x | 0 | 1 | -23
Cc1ccc(SCCC(=O)N/N=C/c2cccnc2)cc1 | x | 7 | 10* | -19
Cc1ccc(/C=C2\SC(=S)N(CCC(=O)NNC(=O)c3ccccc3O)C2=O)cc1 | -1 | 8 | 8 | -6
CC12CCC3C(=CCc4cc(O)ccc43)C1CC(=NO)C2O (stereo unspecified) | x | 1 | 13* | -14
COc1cccc(CC(=O)OC(C)C(=O)Nc2ccc(N3CCOCC3)cc2)c1 (stereo unspecified) | 0 | -6 | -2 | -7
COc1cc(/C=N/Nc2nc3ccccc3[nH]2)ccc1O | 2 | -17 | 20* | -16
O=C1CCCN1c1ncc(S(=O)(=O)c2ccc([N+](=O)[O-])cc2)s1 | x | -7 | -1 | -19
Cc1ccc(-n2c3c(cc(C(=O)NCCCN4CCOCC4)c2=O)C(=O)CC(C)(C)C3)cc1 | 1 | 5 | 1 | 1
O=c1[nH][nH]c(=O)c2c1[nH]c(=S)n2Cc1ccccc1 | 0 | 9 | 12* | -6
CN1\C(=C/C=C/C=C/C=[N+](C)C)C(C)(C)c2ccccc21 | x | + | 0 | -1
COC(=O)N(C)c1nc2ccccc2s1 | -1 | 0 | x | -40
CCOCC(=O)Nc1cc(Cl)ccc1C | x | 1 | 10* | -15
C[C@@H]1CCCCO[C@@H](CN(C)C(=O)c2ccccc2)[C@@H](C)CN([C@@H](C)CO)C(=O)c2cc(NS(=O)(=O)c3cccs3)ccc2O1 | 0 | x | 1 | x
Cc1cc(C)c2c(=O)n3c(nc2c1)C(Cc1ccc(O)cc1)NC(=O)c1cc2ccccc2cc1-3 (stereo unspecified) | -2 | 59* | 2 | x
Cc1ccc(C(=O)Nc2ccc(O)cc2C(=O)O)cc1C | -1 | -1 | 20* | -4
COc1ccc(C(=O)/C=C/c2ccc(O)cc2)c2c1CC(O)C(C)(C)O2 (stereo unspecified) | 1 | 0 | 23* | 3
Cc1cccc(-n2ncc3c(N(CCO)CCO)ncnc32)c1 | 0 | 0 | 2 | -66
CC1=C(C(=O)OCC2CCCO2)C(c2coc3ccccc3c2=O)C2=C(CCCC2=O)N1 (stereo unspecified) | x | 2 | 13* | -7
O=C(c1ccc([N+](=O)[O-])cc1)N1CCN(c2cccc3[nH]ccc23)CC1 | x | -17 | 10* | -57
SMILES | BioA inh | Yp Topo-I inh | TcdB GH inh | PrP UTR inh
CO[C@H]1CN(C)C(=O)c2ccc(NC(=O)CC(F)(F)F)cc2OC[C@@H](C)N(C(=O)C2CCCCC2)C[C@@H]1C | x | x | 0 | x
C[C@@H]1CN([C@H](C)CO)C(=O)c2cccc(NS(=O)(=O)c3cccs3)c2O[C@@H]1CN(C)Cc1ccc(Oc2ccccc2)cc1 | -2 | x | 0 | x
Cc1[nH]c(-c2ccc(F)cc2)cc1C(=O)N1CCN(c2ccccc2)CC1 | 8 | 25 | 21* | -14
CCC(C)NC(=O)CSc1nc2cc(S(=O)(=O)N3CCOCC3)ccc2n1CC (stereo unspecified) | x | 2 | 11* | -8
O=C(C[C@H]1C[C@H]2c3cc(NC(=O)C4CCC4)ccc3O[C@H]2[C@H](CO)O1)NCc1ccccc1 | -3 | x | 0 | x
Cc1ccc(C)c(NC(=O)CCC(=O)N/N=C/c2cccnc2)c1 | -1 | 3 | 1 | -12
CCOc1ccc2c(c1)C(C)=CC(C)(C)N2S(=O)(=O)c1ccc(NC(C)=O)cc1 | 3 | 32 | 0 | 78*
CCCCC/C=C/C1=CC(=O)C[C@H](c2ccc3c(c2)OCO3)C1 | 2 | 63* | -1 | -12
CCOC(=O)CSc1nc2c(c(=O)n1-c1ccc(OCC)cc1)SCC2 | 1 | -4 | 1 | -15
COCCn1c(NC(=S)NC(=O)C23CC4CC(CC(C4)C2)C3)cc(=O)[nH]c1=O | x | 15 | 1 | -19
O=c1cc[nH]c2c1ccc1c(=O)cc[nH]c12 | x | -9 | -18 | -13
Oc1ccc(Cc2ccccc2Cl)c(O)c1 | 3 | -10 | 13* | -13
O=C(CC(=O)N/N=C/c1ccc(O)cc1)N/N=C/c1ccc(O)cc1 | 0 | 2 | 24* | -22
COc1ccc(C(=O)N2CCOCC2)cc1S(=O)(=O)N1CCCc2ccccc21 | x | 3 | 12* | -20
CN1C(=O)NC(c2ccc(O)cc2)C2=C1CN(c1ccc(O)cc1)C2=O (stereo unspecified) | x | 8 | 19* | -10
COc1cc(/C=N/NC(=O)c2nnn(-c3nonc3N)c2C(C)C)ccc1OCc1ccccc1 | -1 | -2 | 0 | -51
COc1cc(/C=N/NC(=Nc2ccc(C)cc2)c2nc3ccccc3s2)ccc1O | 1 | -1 | x | 77*
COCc1cc(C)nc(SCc2ccc(Br)cc2)c1C#N | -1 | 50* | -1 | -17
COc1cccc(NC(=O)N2CC3(C2)[C@H](c2ccccc2)[C@H](CO)N3C(=O)C2CCCC2)c1 | x | x | 0 | x
COc1ccc2sc3cccc(NCCN(C)C)c3c(=O)c2c1 | x | x | 2 | x
Cc1cnc(C(=O)OCC(=O)Nc2ccc(OCc3ccccc3)cc2)cn1 | -3 | 4 | 13* | -46
O=S(=O)(c1ccc(SCc2ccc(Cl)cc2)nc1)N1CCCC1 | -1 | 53* | -7 | -11
Cc1ccc[n+](CC(=O)c2ccc(-c3ccccc3)cc2)c1 | 6 | 7 | 0 | -20
COc1ccc(C)cc1NS(=O)(=O)c1ccc(-c2cnc(C3CC3)o2)cc1 | 1 | 26 | 0 | 76*
CO[C@@H]1CN(C)C(=O)c2cc(NS(=O)(=O)c3cccc(C)c3)ccc2OC[C@@H](C)NC[C@@H]1C | 1 | x | -1 | x
SMILES | BioA inh | Yp Topo-I inh | TcdB GH inh | PrP UTR inh
CC(C)NC(=O)Nc1ccc2c(c1)C(=O)N([C@H](C)CO)C[C@H](C)[C@H](CN(C)C(=O)c1ccccc1)OCCCC[C@H](C)O2 | -1 | x | 0 | x
Cc1cc(C(C)(C)C)cc(CN2CCN(S(=O)(=O)c3cccs3)CC2)c1O | -4 | -9 | 11* | x
COc1ccc(S(=O)(=O)N(C)C[C@@H]2Oc3ccc(NC(=O)Nc4ccc(C(F)(F)F)cc4)cc3CC(=O)N([C@@H](C)CO)C[C@@H]2C)cc1 | 0 | x | -1 | x
Cc1cc(C)c(NS(=O)(=O)c2cccc3cccnc23)c(C)c1 | 0 | -13 | 14* | 7
COC(=O)c1cn(-c2ccccc2)nc1-c1ccc(OC)cc1 | x | 2 | 1 | -7
O=C(O)c1ccc(O)c(O)c1 | -1 | -6 | -21 | -11
O=C(Nc1n[nH]c(=S)s1)c1ccco1 | -1 | 3 | 9 | -22
COc1ccc(Cl)cc1NC(=O)Cn1c(NCCO)nc2ccccc21 | 1 | -4 | 27* | -11
Nc1ccc(N=Nc2ccc(O)cc2)c(N)n1 | x | -13 | 20* | -79
Cc1ccc(C)c2nc(Cl)c(C3NC(=O)c4ccccc4N3)cc12 (stereo unspecified) | x | 5 | 10* | -3

Screening results from PubChem BioAssay.
